Source: PubChem BioAssay (ICCB-Longwood Screening Facility, Harvard Medical School)
Ba CapD inh – Bacillus anthracis CapD inhibitors, primary screen, biochemical, fluorescence intensity; CapD gamma-glutamyltranspeptidase (Bacillus anthracis Ames Ancestor); purified CapD enzyme, fluorescence intensity read-out; active compounds read low; z-score (concentration not given with the values); hit rate 0.23% among 140,000; AID 492967, 2010; in the data active = z-score mostly below about -2.9, no sharp cut-off; inactive = mostly above about -1.9
Hits are given with their value; – = inactive. This is one part of a sample in which hits are shown more often than they occur.

SMILES	Ba CapD inh
CSc1nc2ccccc2c2nc3ccccc3n12	–
COc1cccc(NC(N)=S)c1	–
Cc1c(C)c(C)c(CSc2nnc(/C(C#N)=C/c3cccs3)n2C)c(C)c1C	–
COc1cccc(CSC2=C(C#N)[C@H](c3ccccc3[N+](=O)[O-])C(C(C)=O)=C(C)N2)c1	–
Cc1ccc(/C=C2/C=CC(=O)O2)o1	-5.2
CC1CCN(C(=O)c2ccc3c(c2)N(C)CCS3)CC1	–
CCOc1cc(-c2noc(CCCC(=O)N3CCOCC3)n2)cc(Br)c1OC	–
CN1/C(=C/C(=O)c2ccco2)Sc2ccccc21	–
CN1/C(=C/C(=O)CSC2CCCC2)C(C)(C)c2ccccc21	–
Cc1cc2c(cc1C)CSC(c1ccc(N(C)C)cc1)SC2	–
COCCNC(=O)c1ccc(C(=O)NCCOC)cc1	–
COc1cccc(NC(=S)NNc2ccccc2)c1	–
Cc1ccc(Cn2cc(CCCC(=O)N3CCCC3)c3ccccc32)cc1	–
COc1ccc(N(C(=O)c2ccncc2)S(=O)(=O)c2ccc(OC)c(OC)c2)cc1	-5.6
Cc1cc(C)n2nc3nc(N4CCOCC4)nc(-c4ccc(C(C)C)cc4)c3c2n1	–
N#C/C(=C\Nc1ccc(Br)cc1)c1nc(-c2ccccc2)cs1	–
Cc1cc(/N=C/c2cc(C)n(Cc3ccccc3)c2C)n(CCC#N)n1	–
CCOC(=O)c1cc2ccccc2cc1O	–
CN1C(=O)C(=Cc2cccn2C(C)(C)C)C(=O)N(C)C1=S	–
O=C(O)CCc1nnc2ccc(NCc3ccco3)nn12	–
COc1cc(/C=C2\C(=O)NC(=O)N(Cc3ccc(F)cc3)C2=O)cc(OC)c1OC	–
COc1ccc(C(=O)Nc2cc(C(=O)Nc3ccc4c(c3)OCCO4)ccc2N2CC3CC(C2)c2cccc(=O)n2C3)cc1 (centres undefined)	–
C=CCn1c(O)c(C=Nc2ccccc2)sc1=S	–
Cc1nn(CCCC(=O)N2CCCCC2)c(=O)c2c1sc1ccccc12	–
Cc1nnc2sc3c(n2c1=O)C(=O)N(c1ccc(I)cc1)C3=O	–
SMILES	Ba CapD inh
CCOC(=O)C1CCN(C(=O)c2sc3cc(F)ccc3c2Cl)CC1	–
Fc1cccc(-c2csc(-c3ccno3)n2)c1	–
COc1ccc(N/N=C(/C#N)S(=O)(=O)c2nsc(C)c2C#N)cc1	-5.8
CC1=NN(c2cccc(C(=O)O)c2)C(=O)/C1=C\c1ccc(N2CCN(C)CC2)c([N+](=O)[O-])c1	–
Cc1cc(C)c2c(-n3cccc3)c(C(=O)Oc3ccccc3)sc2n1	–
COc1ccccc1C(=O)ON1C(=O)CCC1=O	-5.5
COc1cc(/C=N/N=C/c2cc(Br)ccc2O)cc(OC)c1OC	–
CCNC(=S)N1CCc2cc(OC)c(OC)cc2C1COc1ccc2c(C)cc(=O)oc2c1 (centres undefined)	–
COCCCNC(=S)N/N=C/c1ccc(N(C)C)cc1	–
Cc1cc(/N=C/C=C2\N(C)c3ccccc3C2(C)C)n(CCC#N)n1	-4.4
CC(C)SC1=NSC2=NC(=O)/C(=C\c3ccc(-c4cccc(C(=O)O)c4)o3)C(=N)N21	-13
CC(O)C(=O)Nc1cc(Cl)cc(Cl)c1 (centres undefined)	–
CCOC(=O)c1cnn(-c2ccc(Cl)cc2)c1C1CCNCC1	–
CSC(=CC(=O)c1ccc(F)cc1)SC	–
Cc1c(C#N)c(O)n(CCO)c(=O)c1N=Nc1cccc(C(=O)O)c1	-8.3
N#C/C(=N/O)c1nc2ccccc2s1	-4.5
O=C(O)c1ccccc1NCn1nnc2ccccc21	–
O=C(NC1=NCCS1)c1ccco1	–
COc1cc(C#N)ccc1OCC(=O)Nc1ccc(F)cc1	–
O=C(O)c1cc(Nc2ccccc2C(=O)O)nc(Nc2ccccc2C(=O)O)n1	-5.1
CN1C(=O)/C(=C/c2cccn2C(C)(C)C)C(=O)NC1=S	-4.5
Cc1c(-c2csc(CS(=O)(=O)C(C)(C)C)n2)sc2ccccc12	–
CCOC(=O)CC(=O)c1ccc([N+](=O)[O-])cc1	–
CC(C)(C)c1cc(CN(CCO)Cc2cc(C(C)(C)C)c(O)c(C(C)(C)C)c2)cc(C(C)(C)C)c1O	–
Cc1nnc(N2C(=O)C(=O)/C(=C(/O)c3ccc(OC(C)C)cc3)C2c2ccco2)s1 (centres undefined)	–
SMILES	Ba CapD inh
CSC(SC)=C(C#N)c1nc2ccccc2s1	–
COc1ccc(-n2nc(C(=O)N3CCCC3)c3c4ccccc4n(C)c3c2=O)cc1	–
Cc1snc(S(=O)(=O)/C(C#N)=N/Nc2cccc(C(F)(F)F)c2)c1C#N	–
O=C(CNC(=O)c1cccnc1)NCC1CCCCC1	–
COCCNC(=S)c1ccc(N(C)C)cc1	-4.9
N#Cc1c(-c2cccs2)[nH]c(=S)[nH]c1=O	–
